31 targets from the supplement of paper PMC10849652 can be followed below.

About 8,800 targets were measured; listed, in parts, are those with a hit and a random draw of the rest. About 0.5% of all pairs of compound and target were hits. Unmarked numbers belong to inactive results.

Chain of UniProt P47900 (P47900 whole entry, looked up): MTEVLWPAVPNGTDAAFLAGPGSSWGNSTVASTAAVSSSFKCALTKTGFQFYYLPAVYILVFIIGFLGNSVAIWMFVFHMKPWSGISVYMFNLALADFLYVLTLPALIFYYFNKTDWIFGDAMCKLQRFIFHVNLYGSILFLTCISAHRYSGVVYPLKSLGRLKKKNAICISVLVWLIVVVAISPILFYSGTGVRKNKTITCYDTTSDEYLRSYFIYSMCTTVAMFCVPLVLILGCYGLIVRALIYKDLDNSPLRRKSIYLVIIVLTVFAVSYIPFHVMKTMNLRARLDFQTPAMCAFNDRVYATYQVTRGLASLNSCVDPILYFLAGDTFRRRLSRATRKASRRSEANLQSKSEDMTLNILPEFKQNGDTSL
Chain of UniProt Q9NZT2 (Q9NZT2 whole entry, looked up): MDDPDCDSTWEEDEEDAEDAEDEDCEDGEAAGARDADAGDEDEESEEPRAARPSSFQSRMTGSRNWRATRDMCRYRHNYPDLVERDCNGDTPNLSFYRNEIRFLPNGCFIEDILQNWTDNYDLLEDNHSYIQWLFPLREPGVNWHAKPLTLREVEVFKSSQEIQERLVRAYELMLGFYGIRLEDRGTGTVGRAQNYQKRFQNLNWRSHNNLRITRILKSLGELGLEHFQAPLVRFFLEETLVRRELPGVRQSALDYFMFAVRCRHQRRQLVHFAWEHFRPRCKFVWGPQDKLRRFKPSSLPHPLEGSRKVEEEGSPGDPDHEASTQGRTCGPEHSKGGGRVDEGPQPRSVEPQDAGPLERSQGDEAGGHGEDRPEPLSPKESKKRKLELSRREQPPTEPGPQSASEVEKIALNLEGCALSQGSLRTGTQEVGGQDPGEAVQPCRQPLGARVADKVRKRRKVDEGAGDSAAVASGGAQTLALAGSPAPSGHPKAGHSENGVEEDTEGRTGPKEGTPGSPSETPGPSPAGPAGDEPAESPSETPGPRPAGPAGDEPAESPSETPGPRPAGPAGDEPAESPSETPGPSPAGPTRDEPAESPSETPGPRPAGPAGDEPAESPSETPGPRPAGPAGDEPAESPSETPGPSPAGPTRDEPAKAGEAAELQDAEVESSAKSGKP
Chain of UniProt P84157 (P84157 whole entry, looked up): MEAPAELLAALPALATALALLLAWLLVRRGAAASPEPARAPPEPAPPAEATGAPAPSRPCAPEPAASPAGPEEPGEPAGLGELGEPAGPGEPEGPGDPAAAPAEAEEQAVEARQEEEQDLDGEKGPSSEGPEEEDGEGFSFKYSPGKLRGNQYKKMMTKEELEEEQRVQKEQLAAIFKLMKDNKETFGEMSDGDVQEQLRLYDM
Chain of UniProt P48552 (P48552 whole entry, looked up): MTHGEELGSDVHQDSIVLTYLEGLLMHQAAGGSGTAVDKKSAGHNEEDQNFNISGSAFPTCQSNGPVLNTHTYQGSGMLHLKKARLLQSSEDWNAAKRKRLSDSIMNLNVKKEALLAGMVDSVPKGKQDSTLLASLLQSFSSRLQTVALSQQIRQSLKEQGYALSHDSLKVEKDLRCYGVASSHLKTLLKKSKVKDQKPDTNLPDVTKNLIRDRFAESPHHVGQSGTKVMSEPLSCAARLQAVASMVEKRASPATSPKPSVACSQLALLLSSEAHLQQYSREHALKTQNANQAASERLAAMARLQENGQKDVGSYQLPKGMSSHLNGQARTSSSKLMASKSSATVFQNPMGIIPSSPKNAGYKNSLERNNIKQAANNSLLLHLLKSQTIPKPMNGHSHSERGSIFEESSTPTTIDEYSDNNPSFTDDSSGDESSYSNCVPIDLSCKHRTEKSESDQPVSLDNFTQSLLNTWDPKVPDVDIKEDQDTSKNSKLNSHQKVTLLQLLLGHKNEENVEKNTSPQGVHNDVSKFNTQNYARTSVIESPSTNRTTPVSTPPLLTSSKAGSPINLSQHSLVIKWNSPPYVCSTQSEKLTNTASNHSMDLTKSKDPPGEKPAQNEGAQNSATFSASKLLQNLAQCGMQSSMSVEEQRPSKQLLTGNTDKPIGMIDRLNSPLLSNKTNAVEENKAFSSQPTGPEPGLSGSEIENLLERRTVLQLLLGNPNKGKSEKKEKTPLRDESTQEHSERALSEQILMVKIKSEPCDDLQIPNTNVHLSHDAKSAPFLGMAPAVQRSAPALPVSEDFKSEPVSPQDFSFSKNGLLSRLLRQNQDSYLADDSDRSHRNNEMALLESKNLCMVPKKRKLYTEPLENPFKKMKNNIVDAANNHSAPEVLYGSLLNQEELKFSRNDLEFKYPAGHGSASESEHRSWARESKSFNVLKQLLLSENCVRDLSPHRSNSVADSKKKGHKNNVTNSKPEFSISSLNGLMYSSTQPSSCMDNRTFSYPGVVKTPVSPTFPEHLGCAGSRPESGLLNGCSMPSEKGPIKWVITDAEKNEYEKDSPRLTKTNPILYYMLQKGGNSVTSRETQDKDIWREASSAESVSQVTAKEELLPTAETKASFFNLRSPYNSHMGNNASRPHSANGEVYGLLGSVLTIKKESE
Chain of UniProt O00221 (O00221 whole entry, looked up): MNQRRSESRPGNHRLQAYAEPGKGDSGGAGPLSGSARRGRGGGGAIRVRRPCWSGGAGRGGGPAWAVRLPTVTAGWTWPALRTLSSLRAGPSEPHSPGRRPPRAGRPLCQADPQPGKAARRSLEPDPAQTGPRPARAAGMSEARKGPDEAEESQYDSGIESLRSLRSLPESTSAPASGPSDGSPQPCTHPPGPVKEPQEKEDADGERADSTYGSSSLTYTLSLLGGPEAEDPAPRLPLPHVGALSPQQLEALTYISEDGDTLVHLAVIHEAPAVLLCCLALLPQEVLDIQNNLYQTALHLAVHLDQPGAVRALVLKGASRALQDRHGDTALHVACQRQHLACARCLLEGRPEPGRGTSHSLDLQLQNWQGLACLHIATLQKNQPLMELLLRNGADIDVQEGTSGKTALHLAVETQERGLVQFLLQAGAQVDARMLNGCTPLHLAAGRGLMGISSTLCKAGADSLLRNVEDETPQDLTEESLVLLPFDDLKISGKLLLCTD
Chain of UniProt Q15746 (Q15746 whole entry, looked up): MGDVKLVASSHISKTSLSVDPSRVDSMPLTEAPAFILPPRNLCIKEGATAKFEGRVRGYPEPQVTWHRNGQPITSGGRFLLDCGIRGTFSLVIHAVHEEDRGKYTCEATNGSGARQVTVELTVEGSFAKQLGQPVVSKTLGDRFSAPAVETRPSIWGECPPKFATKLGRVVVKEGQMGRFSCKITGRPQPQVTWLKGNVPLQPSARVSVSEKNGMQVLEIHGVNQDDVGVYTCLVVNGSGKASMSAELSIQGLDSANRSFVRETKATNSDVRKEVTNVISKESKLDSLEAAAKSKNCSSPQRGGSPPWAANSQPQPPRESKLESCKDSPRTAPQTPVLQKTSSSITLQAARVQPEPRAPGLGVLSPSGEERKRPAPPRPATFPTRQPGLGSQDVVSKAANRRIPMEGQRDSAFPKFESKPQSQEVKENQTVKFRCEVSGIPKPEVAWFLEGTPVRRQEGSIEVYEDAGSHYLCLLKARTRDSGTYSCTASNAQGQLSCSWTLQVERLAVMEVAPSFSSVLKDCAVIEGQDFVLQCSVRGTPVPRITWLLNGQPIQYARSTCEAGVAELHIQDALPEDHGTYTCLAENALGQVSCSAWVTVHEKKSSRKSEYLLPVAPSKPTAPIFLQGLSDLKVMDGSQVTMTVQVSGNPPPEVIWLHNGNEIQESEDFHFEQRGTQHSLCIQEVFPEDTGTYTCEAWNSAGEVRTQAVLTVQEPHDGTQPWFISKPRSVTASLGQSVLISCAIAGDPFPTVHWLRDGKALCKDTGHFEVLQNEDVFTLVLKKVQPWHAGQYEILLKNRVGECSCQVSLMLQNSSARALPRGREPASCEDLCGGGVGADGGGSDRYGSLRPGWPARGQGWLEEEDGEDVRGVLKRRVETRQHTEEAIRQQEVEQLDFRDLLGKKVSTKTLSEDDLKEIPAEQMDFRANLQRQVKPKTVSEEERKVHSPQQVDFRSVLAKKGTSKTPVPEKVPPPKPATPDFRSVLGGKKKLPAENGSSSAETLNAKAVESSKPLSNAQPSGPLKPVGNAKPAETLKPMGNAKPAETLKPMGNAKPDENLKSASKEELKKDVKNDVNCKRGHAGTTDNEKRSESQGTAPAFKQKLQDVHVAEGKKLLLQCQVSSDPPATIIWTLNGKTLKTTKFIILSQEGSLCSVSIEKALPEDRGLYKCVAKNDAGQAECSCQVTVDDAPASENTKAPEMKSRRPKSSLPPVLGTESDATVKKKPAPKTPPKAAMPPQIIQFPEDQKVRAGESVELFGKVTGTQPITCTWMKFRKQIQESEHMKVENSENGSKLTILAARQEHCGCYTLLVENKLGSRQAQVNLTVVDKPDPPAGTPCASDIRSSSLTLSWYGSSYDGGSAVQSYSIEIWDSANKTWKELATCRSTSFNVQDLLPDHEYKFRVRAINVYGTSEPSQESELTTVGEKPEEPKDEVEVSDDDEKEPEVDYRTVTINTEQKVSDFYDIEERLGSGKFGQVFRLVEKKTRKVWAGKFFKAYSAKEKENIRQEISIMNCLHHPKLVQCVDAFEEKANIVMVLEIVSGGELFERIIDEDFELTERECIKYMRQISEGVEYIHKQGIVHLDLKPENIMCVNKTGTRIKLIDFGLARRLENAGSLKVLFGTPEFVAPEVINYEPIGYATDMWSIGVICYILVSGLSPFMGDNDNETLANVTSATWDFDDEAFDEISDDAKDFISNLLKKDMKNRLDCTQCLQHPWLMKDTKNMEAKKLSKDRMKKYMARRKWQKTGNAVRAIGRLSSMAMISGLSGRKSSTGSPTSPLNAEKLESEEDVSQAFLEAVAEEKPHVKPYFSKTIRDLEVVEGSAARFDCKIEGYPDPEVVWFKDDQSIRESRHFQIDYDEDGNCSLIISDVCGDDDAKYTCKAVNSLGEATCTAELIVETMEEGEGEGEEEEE
Chain of UniProt Q9UDX5 (Q9UDX5 whole entry, looked up): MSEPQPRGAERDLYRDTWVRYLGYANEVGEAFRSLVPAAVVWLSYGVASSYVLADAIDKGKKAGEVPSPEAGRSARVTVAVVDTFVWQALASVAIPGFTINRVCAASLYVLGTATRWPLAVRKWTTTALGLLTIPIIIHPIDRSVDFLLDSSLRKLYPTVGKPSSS

Compound in this experiment: c1ccc([C@@H]2C[C@H]2NC2CCNCC2)cc1
The experiment is described as follows: log2 fold change, soluble protein after heating vs DMSO (PISA); higher = thermal stabilisation; K562 lysate, 10 uM; active = over 0.2 and 3.5 SD of the protein, either way, in both replicates (recomputed). An outline of the steps: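 K562 pellets were dounce-homogenised in PBS pH 7.4 with 1 mM MgCl2, and the crude extract at 1 mg/mL protein was treated with 10 μM compound for 30 min. Aliquots were heated for 3 min across 48°C-58°C, pooled, and brought to 0.5% NP-40 at 4°C; soluble protein was the supernatant after 21,000xg for 90 min. Soluble protein was quantified by TMTpro 16plex LC-MS/MS with channel sums equalised, and reported as log2 fold change in thermal stability against DMSO controls, with values from duplicates.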
Regarding MYO10 (UniProt Q9HD67), the log2 fold change is 0.024.

Regarding MYCBP2 (UniProt O75592), the log2 fold change was -0.005.

As to MYBL2 (UniProt P10244), the log2 fold change is 0.326 (active).

With OPA1 isoform 2 (UniProt O60313), the log2 fold change is 0.084.

For the target PAPOLG (UniProt Q9BWT3), the log2 fold change is -0.107.

In the case of NSA2 (UniProt O95478), the log2 fold change is 0.122.

Consider NR2C2 isoform 2 (UniProt P49116), for which the log2 fold change was 0.047.

For the target NDUFA4 (UniProt O00483), the log2 fold change is 0.287.

For the target NSUN7 (UniProt Q8NE18), the log2 fold change was -0.081.

For PAGE4 (UniProt O60829), the log2 fold change is 0.118.

Regarding NUP188 (UniProt Q5SRE5), the log2 fold change was 0.016.

For the target MYOM1 (UniProt P52179), the log2 fold change is -0.079.

Consider NR2F2 (UniProt P24468), for which the log2 fold change is 0.082.

Regarding NRIP1 (UniProt P48552), the log2 fold change was -0.069.

Take ORC3 (UniProt Q9UBD5): the log2 fold change is -0.276.

In the case of OGFR (UniProt Q9NZT2), the log2 fold change was 0.088.

NNT (UniProt Q13423): the log2 fold change was 0.034.

As for P2RY1 (UniProt P47900), the log2 fold change is -0.022.

With MTFP1 (UniProt Q9UDX5), the log2 fold change is -0.222.

In the case of NFKBIE (UniProt O00221), the log2 fold change was -0.087.

On to MXRA7 (UniProt P84157), for which the log2 fold change was -0.062.

With OSBPL6 isoform 5 (UniProt Q9BZF3), the log2 fold change was -0.087.

For the target PARD3B (UniProt Q8TEW8), the log2 fold change was -0.085.

On to NDC1 (UniProt Q9BTX1), for which the log2 fold change is -0.172.

As to MYLK (UniProt Q15746), the log2 fold change is 0.123.

PAGE2B (UniProt Q5JRK9): the log2 fold change was 0.182.

With NDUFAF5 (UniProt Q5TEU4), the log2 fold change was 0.004.

For MSH2 (UniProt P43246), the log2 fold change is 0.065.

With OSBPL1A (UniProt Q9BXW6), the log2 fold change is -0.084.

As to MT-ATP8 (UniProt P03928), the log2 fold change was 0.104.

With PAXBP1 (UniProt Q9Y5B6), the log2 fold change is 0.001.
